Measured values published in ChEMBL document CHEMBL3988442, “University of Dundee, Small-Polar-MMV Screening Library” (2021).
Hit rate of the full screen: of about 48,000 compounds, about 13,000 (27%) showed an effect of 50% or more. This is one part of the list.

System: Wolbachia pipientis
Assay: Anti-Wolbachia Cell-Based Screen
Format: functional
Parameters: scale not given: in the data most compounds retested in dose-response had high values
Conditions: 5 µM

Structure (SMILES)	Percent Effect [%]
c1csc(CN2CCc3nc(N4CCOCC4)nc(NC4CC4)c3C2)n1	-41.6
Cc1nc(C2CCN(C(=O)c3ccn(C)n3)CC2)c2sccn12	109.4
Cc1nc(CN(C)C(=O)CN(C)C)nc2c1CCC(=O)N2CCC(C)C	66.01
CC(C)c1noc(CN2CCOCC2C)n1 (stereo not given)	107.7
Cc1cnn(CC2CCCN2Cc2nc3ccccc3nc2C)c1 (stereo not given)	3.797
Cc1cnn(CC2CCCN2Cc2nc3ccccc3n2C)c1 (stereo not given)	0.7122
CC(C)N(CCS(C)(=O)=O)Cc1csc(Cc2ccc(Cl)cc2)n1	-7.743
N#CC1(C(=O)N2CCC(Nc3cccnn3)CC2)CCCCC1	-1.01
CS(=O)(=O)NCC1CCN(Cc2cc3ccccc3[nH]c2=O)C1 (stereo not given)	5.413
COc1ccc(-c2cc(C3CCOC3)c(C#N)c(N)n2)cn1 (stereo not given)	-5.09
Cc1nnc(CN(Cc2cccc(Cl)c2)C(C)C)o1	-3.327
O=C(CCc1ccccn1)NCC(O)c1ccc(Cl)cc1Cl (stereo not given)	-3.695
CC(C(=O)NCC1(c2c(F)cccc2F)CCCC1)S(C)(=O)=O (stereo not given)	26.11
CCC(CC)c1cc(C(=O)N2CCN(C(C#N)C(C)C)CC2)on1 (stereo not given)	-14.62
O=C(NCCN1CCOCC1)c1cc(Cl)c2c(c1)OCCCO2	12.84
Cc1nc(O)cc(CN2C[C@H](NS(=O)(=O)N(C)C)[C@@H](C3CC3)C2)n1	-8.548
Cc1nc2c(N3CCC(O)(Cn4ccnc4)CC3)ncnc2o1	2.472
CC(C)COC(=O)N1CC(=O)N(CCCc2ccccc2)CC(O)C1 (stereo not given)	111
Cc1ncc2c(n1)C1(CCN(C(=O)C(C)C)CC1)OCC2.Cl	141.2
CCc1ncncc1C(=O)N1CCN(Cc2cscn2)CC1	108.1
COc1ccnc(CN2CC(=O)N(c3ccc(C)cc3)CC2C)c1OC (stereo not given)	-8.096
CC(C)C(=O)NCc1ccccc1NS(=O)(=O)c1ccccc1	-3.24
COc1ccc(CN2CC[C@@H](N)[C@@H](OC)C2)cc1Cn1cncn1	18.6
COCCN1CCOCC2(CCN(c3cnccn3)CC2)C1.O=C(O)C(F)(F)F	-15.76
N#Cc1nccnc1N1CCC(c2nc(C(F)(F)F)c[nH]2)CC1	-6.885
O=C(CCCc1ccccn1)NCC(O)c1c(F)cccc1F (stereo not given)	14.04
N#Cc1nccnc1N1CCC(C(O)c2cccs2)CC1 (stereo not given)	6.256
CCOc1ncccc1CNC(=O)N1CCC(n2cncn2)CC1	108.5

Structure (SMILES)	Percent Effect [%]
COCCO[C@@H]1CCN(C(=O)c2ccc[nH]2)[C@H]1Cc1cnn(C)c1	-18.74
O=C(NCc1nn(-c2ccccc2)c2c1CCC2)NC1CC1	-2.781
NC(=O)C1CCN(C(C(=O)O)c2ccc(Cl)c(C(F)(F)F)c2)CC1 (stereo not given)	-1.554
OC1(CN2CCOC(Cn3cccn3)C2)CCCCC1 (stereo not given)	99.61
COc1c(CNCCC(=O)Nc2cccc(C)n2)c(C(C)C)nn1C	-41.29
Cc1cc(C)cc(CN2CCN(C(=O)C3CCC3)[C@@H]3CS(=O)(=O)C[C@@H]32)c1	5.878
Cc1cc(CN2CCN(C(C)c3nc(C4CC4)no3)CC2)no1 (stereo not given)	2.927
CC[C@H]1COCCN1C(=O)c1cnc(C(C)C)nc1C	-0.1974
Cc1sc2nc(C(F)(F)F)nc(N3CCN(C)CC3)c2c1C	8.571
Cc1cc(C2CCCCN2C(=O)CN2CC3(CCNCC3)OC2=O)no1 (stereo not given)	-1.974
Cc1ccc(CN2CCOC3(COCCN(S(C)(=O)=O)C3)C2)o1.O=C(O)C(F)(F)F (stereo not given)	-4.149
CNc1cc(CNC(=O)c2cccnc2)nc(-c2ccncc2)n1	94.55
Cc1noc(CCCNC(=O)C2CSCN2C(=O)C(C)(C)C)n1 (stereo not given)	-2.864
Cn1nc(C2CCCN2)c2c(C(=O)NCC(F)(F)F)cc(C3CC3)nc21 (stereo not given)	125.9
N#Cc1ccc(Cl)cc1NCC1CC1	111.8
N#Cc1cccc(C(=O)N2CCc3ncc(Cn4cccn4)n3CC2)c1	-16.45
CC(C)CNC(=O)[C@H]1CCS(=O)(=O)[C@@H]2CN(Cc3cccc(Cl)c3)C[C@H]12.O=C(O)C(F)(F)F	11.74
Cc1ccc2c(c1)[C@@H](CC(=O)N1CCN(C)CC1)CCO2	86.47
COc1ccc(CN(CC2CCCO2)C(=O)CN2CCCCC2=O)cc1 (stereo not given)	3.552
O=C(Cn1nc(-c2ccc(F)cc2)oc1=O)Nc1ccccc1	-16.04
c1coc(-c2noc(CN3CCc4c(ncn4C4CC4)C3)n2)c1	-13.05
CC(C)COC(=O)N1CC(=O)N(Cc2ccc(Cl)cc2)CC(O)C1 (stereo not given)	87.43
COCCCNC(=O)Nc1ccc(OCc2noc(C3CC3)n2)cc1	4.086
CCc1nc(CSc2nnc(N)n2C2CC2)no1	6.66
COCc1ccccc1NC(=O)NC(C)c1ccc(C)o1 (stereo not given)	-2.277
O=C(CO)N1CCCn2nnc(Cn3cccn3)c2C1	-5.05
O=C1CCCN1CCN1CCCCC1Cn1cncn1 (stereo not given)	1.495
